# This is one part of a sample in which hits are shown more often than they occur.
# Tb PYK inh: T. brucei pyruvate kinase inhibition | TbPYK enzyme, Kinase-Glo Plus ATP luminescence, 45 min | Potency, µM (titrated, usually from 76.8 µM), without a hit: at the highest dose activity, negative = inhibition, hits mostly inhibitors | Q57TT1 | AID 624173 | actives 0.12% (n = 410,000); also: potency is read from the fitted curve at half-maximal effect; % is scaled to controls: 0 for no effect and ±100 for the full control effect; nearly all actives have a fitted effect of over 50% in size
#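 Quantitative HTS: titrated library compounds versus trypanosomal pyruvate kinase in TEA buffer (pH 7.2) containing KCl, MgCl2, BSA and Tween-20. Reactions were initiated with ADP, 130 uM final. Kinase-Glo Plus luminescence was read after 45 min at RT.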
# Shiga toxin inh: inhibitors of Shiga toxin in Vero cells. AID 2315. Vero cells, Shiga toxin protein synthesis inhibition reporter. actives 9.2% (n = 290,000). inhibition, % at 38.7 µM; in the data active = inhibition mostly above about 28%, no sharp cut-off; inactive = mostly below about 43%; also: 0% is about no effect
# FBPA Giardia inh: inhibitors of Giardia lamblia fructose-1,6-bisphosphate aldolase. purified Giardia FBPA. Potency, µM (series often up to 59.6 µM), inactives show top-dose activity, negative = inhibition, usual class: inhibitors. actives 0.71% (n = 290,000); also: potency is read from the fitted curve at half-maximal effect; % is scaled to controls: 0 for no effect and ±100 for the full control effect; nearly all actives have a fitted effect of over 55% in size
#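 40 nM FBPA preincubated 10 min at RT with compound (up to 57.5 uM final), then substrate plus GAPDH/TPI/NAD/arsenate coupling and diaphorase/resazurin added. Fluorescence read after 20 min at RT, 525/598 nm.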
# LmPK inh: LmPK (Leishmania mexicana) enzyme inhibition | Q27686 | purified LmPK, Kinase-Glo ATP luminescence, 1 h | Potency, µM (top dose mostly 57.5 µM), for inactives: top-dose activity change, negative = inhibition, hits mostly inhibitors | actives 0.37% (n = 290,000); also: potency is read from the fitted curve at half-maximal effect; % is scaled to controls: 0 for no effect and ±100 for the full control effect
# Target sequence (Q27686 whole entry, looked up): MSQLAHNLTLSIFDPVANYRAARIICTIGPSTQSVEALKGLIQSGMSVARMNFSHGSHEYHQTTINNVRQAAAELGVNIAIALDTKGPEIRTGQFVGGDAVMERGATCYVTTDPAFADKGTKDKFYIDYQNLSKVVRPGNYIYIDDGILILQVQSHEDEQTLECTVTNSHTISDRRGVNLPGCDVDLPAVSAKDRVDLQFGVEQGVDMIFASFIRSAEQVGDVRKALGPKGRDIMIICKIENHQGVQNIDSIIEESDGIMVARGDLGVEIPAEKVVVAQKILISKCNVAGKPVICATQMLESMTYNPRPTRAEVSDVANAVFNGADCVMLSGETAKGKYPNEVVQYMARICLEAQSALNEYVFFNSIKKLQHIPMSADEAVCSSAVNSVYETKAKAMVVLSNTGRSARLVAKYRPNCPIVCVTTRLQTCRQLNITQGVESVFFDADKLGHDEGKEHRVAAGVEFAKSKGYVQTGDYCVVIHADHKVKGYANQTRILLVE
#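 Pyruvate kinase activity monitored as ATP production (luciferase luminescence). Conditions: 0.1 nM enzyme, 0.5 mM PEP, 0.1 mM ADP, 1 h, RT; normalized against uninhibited and no-enzyme wells.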
# CHX counter: counter-screen for Shiga toxin inhibitors: cycloheximide protein synthesis inhibition; cell reporter, cycloheximide protein synthesis inhibition counterscreen; actives 12% (n = 300,000); max response, %; AID 2314; in the data active = max response mostly above about 13%, no sharp cut-off; inactive = mostly below about 14%; also: read at 38.3 µM for the half of the compounds with a filed dose; 0% is about no effect
# RE007 growth inh: less growth of the S. pombe RE007 Vpr strain; S. pombe RE007 Vpr strain, BacTiter-Glo ATP luminescence, 24 h; Potency, µM (series often up to 92.2 µM), without a hit: at the highest dose activity change, negative = less growth, hits mostly inhibitors; actives 0.21% (n = 360,000); active = well fitted falling curve with a large enough effect; inconclusive = small, poorly fitted or top-dose-only effect; inactive = no such curve, though single readings can be large or run the other way; also: potency is read from the fitted curve at half-maximal effect; % is scaled to controls: 0 for no effect and ±100 for the full control effect; nearly all actives have a fitted effect of over 50% in size
#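 Fission yeast strain RE007, carrying one chromosomally integrated HIV-1 vpr copy, was seeded at OD 0.01 in PMG+AL medium with 23 nL pinned compound. After 24 h at 30 °C and 99% humidity, viability was read by BacTiter-Glo luminescence.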
# Numbers without * were called inactive; ? = inconclusive; . = no result given; ! = a repeat was not active; [ ] = remark or other dose. Unless noted, calls follow the shape of the dose curve; as a rule, active = well fitted curve in the direction sought with a large enough effect; inconclusive = small, poorly fitted or top-dose-only effect, or another doubt; inactive = no such curve, though single readings can be large; an effect the other way counts as inactive or inconclusive.
SMILES,Tb PYK inh,Shiga toxin inh,FBPA Giardia inh,LmPK inh,CHX counter,RE007 growth inh
CC(C)CC(=O)Nc1ccc2ccccc2c1,-0.8%,92.3*!,-0.7%,1.1%,-1.9,-5.5%
O=C(O)c1ccc(-c2sc(Nc3ccccc3)n[n+]2-c2ccccc2)cc1,-4.5%,25.9,-23.7%,2.3%,20.0*,5.4%
O=C(Nc1ccc2c(c1)CCC2)C1CCCN(c2ncccn2)C1 (centres undefined),1.5%,43.3*,2.0%[12.9 µM],5.8%,37.8*,5.9%
c1ccc(Cn2cc(CSc3ccccc3)nn2)cc1,1.3%,67.2*,1.8%,-1.2%,38.2*,-3.8%
c1ccc2c(c1)-c1nc3ccccc3cc1C2N1CCCCC1 (centres undefined),0.2%,.,.,.,.,-21.4%
O=C(Cc1nc2ccccc2[nH]1)c1ccc(Br)cc1,-4.0%,76.5*,-0.6%,6.0%,28.5*,?
COc1ccc(CCC(=O)Nc2ncc(C)s2)cc1,-3.1%,35.3*,0.6%,0.0%,16.9*,1.3%
CC1(C)CC(=O)C([N+](=O)[O-])=C(NCCCC(=O)O)C1,-0.5%,-11.2,-0.1%,1.4%,8.0,4.2%
Clc1ccc(-c2cc3ccccc3[nH]2)cc1,2.7%,110.2*,-2.0%,2.6%,62.4*,-20.6%
COC(=O)C(C)n1cnc2c(nnn2-c2ccc(C)cc2)c1=O (centres undefined),1.1%,19.1*,12.8%,-6.6%,13.4*,19.9%
Cn1c(CCNC(=O)c2ccccc2)nc2cc(NC(=O)c3ccco3)ccc21,-8.9%,82.3,1.6%,-0.7%,18.0,-0.2%
CCCCCCCCCCOc1cc2c(=O)c(C(=O)OCC)c[nH]c2cc1OCC,4.2%,.,.,.,.,.
CCOC(=O)c1c(C)[nH]c(C)c1C(=O)CN1C(=O)NC2(CCCCCC2)C1=O,-7.2%,.,.,.,.,10.5%
COc1ccccc1-c1nn2c(C3COc4ccccc4O3)nnc2s1 (centres undefined),.,5.7,3.3%,2.5%,9.8,8.1%[3.69 µM]
COc1cccc(/C=N/N2CCN(Cc3ccccc3)CC2)c1O,-1.5%,27.7,4.5%,-0.3%,24.4*,-20.7%
CC(=O)NC1=NN(C(C)=O)C(C)(c2cccs2)S1 (centres undefined),-11.4%,-4.9,5.8%,-2.9%,-0.8,43.7%
Cc1cc(O)ccc1N/C=C1\CCCC1=O,-12.0%,41.9*,8.89µM*,2.9%,13.4*,0.9%
CNc1oc(-c2ccc(Cl)cc2)nc1C#N,-5.3%,177.7*,-5.5%,2.0%,36.7*,-16.2%
O=S1(=O)CCC(NC(=S)Nc2ccc3ccccc3c2)C1 (centres undefined),-5.1%,43.0*,-2.6%,3.3%,27.1*,3.0%
N#Cc1nc(-c2ccc(OCc3ccc(Cl)cc3)cc2)oc1NCc1cccnc1,-5.2%,74.7*,9.4%,-6.2%,34.9*,3.7%
COCCNC(=O)COC(=O)/C=C/c1cnc2ccccc2n1,-13.2%,19.3,-6.0%,-5.7%,28.9,11.1%
COc1ccccc1N1CCN(c2csc3ccccc3c2=O)CC1,-11.1%,.,.,.,.,.
O=C(CSc1nc2ccccc2n1S(=O)(=O)c1cccc([N+](=O)[O-])c1)NCc1cccs1,-16.8%,18.1,7.7%,0.8%,26.9*,18.3%
O=C(CSc1nc2ccccc2c(=O)n1Cc1ccco1)c1ccccc1,0.7%,52.3,5.5%,1.2%,23.9*,2.1%
Cc1ccc(F)c(S(=O)(=O)NC(=O)C2(C)CCN2C(=O)CCc2ccccc2)c1 (centres undefined),0.2%,.,.,.,.,15.7%
SMILES,Tb PYK inh,Shiga toxin inh,FBPA Giardia inh,LmPK inh,CHX counter,RE007 growth inh
Cc1cccc(NC(=O)CN2CCCCCC2)c1,0.7%,19.3,-26.6%,1.6%,5.5,11.2%
COc1cccc(-n2c(C)nn(CCOc3ccccc3)c2=O)c1,2.4%,60.7,2.1%,-2.2%,12.8,-16.3%
COC(=O)c1ccc(C(NC(=O)OCc2ccccc2)/C(F)=C/[C@@H](C)C(=O)NCc2cc(C)on2)cc1 (some centres undefined),.,.,-26.5%,.,.,.
O=C(Nc1ccc2c(c1)OCO2)c1cc(-c2cccc(O)c2)on1,4.2%,111.1*,-8.1%,-5.5%,48.3*,-14.6%
Cc1cccc(C(=O)NC(=O)Nc2ccc(-n3nc(C(F)(F)F)cc3C(F)(F)F)cc2)c1,-11.7%,.,.,.,.,.
C/C(=N/NC(=O)c1ccc(C(C)(C)C)cc1)c1ccccn1,-2.8%,.,.,.,.,?
COCCNC(=O)CSc1nnc(-c2ccc(OC)c(OC)c2)c(-c2ccc(OC)c(OC)c2)n1,0.8%,.,.,.,.,.
CCc1noc(C)c1C(=O)Nc1ncc(C)s1,1.4%,41.2*,-1.8%,-1.6%,18.6*,-2.0%
O=C(Cn1cnc([N+](=O)[O-])n1)c1ccccc1,-2.8%,21.9,4.7%,-3.2%,-3.0,-7.4%
COc1ccc(/C=C2\CC/C(=C\c3ccc(OC)c(OC)c3)C2=O)cc1OC,0.1%,1.8,-7.5%,-14.2%,8.2,4.6%
O=C(C[n+]1cc(Br)cc2ccccc21)c1ccc(Br)cc1,4.2%,-17.0,8.5%,-0.1%,0.8,-0.5%
Cc1cc(=O)c2c(O)c3c(O)cc(O)c4c5c(O)cc(O)c6c(O)c7c(=O)cc(C)c8c1c2c(c34)c(c65)c78,.,.,-27.7%,.,.,.
Cc1ccc(CNCC(O)c2ccccc2)s1 (centres undefined),0.4%,5.3,-17.2%,2.2%,13.5*,-7.2%
COc1ccc(-c2cnn3cc(-c4cccc(Cl)c4)cnc23)cc1,-10.4%,-8.7,6.5%,5.9%,-5.9,1.5%
O=C1Nc2ccccc2C1Cc1ccccn1 (centres undefined),-5.8%,-0.5,-16.9%,-12.2%,-2.5,7.3%
CCSc1nnc(NC(=O)c2ccccc2)s1,-1.0%,76.3*,-18.3%,-12.7%,36.9*,-27.7%
CCCN1CCN(c2ncc3c(n2)CCN(Cc2ccc(OC)c(OC)c2OC)C3)CC1,0.1%,.,.,.,.,.
C/C(=N\NC(=O)c1ccncc1)c1cccs1,-5.3%,63.2*,-5.3%,-10.5%,47.6*,-3.5%
O=C(Nc1cccs1)Nc1cc(C(F)(F)F)ccc1Cl,-5.1%,.,.,.,.,.
C/C(=N\NC(=O)C1CC1c1ccccc1)c1cccs1 (centres undefined),1.6%,-13.6,1.3%,0.8%,-1.6,1.4%
CCOC(=O)CC(NC(=O)Cn1nnc(-c2ccccc2)n1)c1ccc(OC)cc1 (centres undefined),-8.7%,12.8,10.1%,-2.0%,24.7*,1.7%
CCN(CC)C(=O)Cn1cc(SCC(=O)Nc2cccc(C)c2)c2ccccc21,-1.6%,.,.,.,.,.
Oc1ccc(Br)cc1C=Nc1ccc(Cl)cc1,2.2%,13.1,-3.7%,-4.5%[11.5 µM],3.2,-3.3%
COc1cccc(-c2nc(SCC(=O)NCC3CCCO3)c(-c3ccc(Cl)cc3)[nH]2)c1 (centres undefined),-0.3%,.,.,.,.,.
Cc1ccc(-c2noc(/C=C/c3ccccc3)n2)cc1,-2.9%,37.4,-0.4%,0.8%,19.3*,-5.4%
CC1CCN(c2ncnc3c2cnn3-c2ccccc2)CC1,1.3%,75.3*,0.3%,4.9%,42.4*,-6.7%
C/C(=N\Nc1cc(Cl)nc(C)n1)c1ccccc1,0.6%,45.8*,-23.3%,4.3%,28.5*,-21.3%

# Source: PubChem (National Center for Advancing Translational Sciences (NCATS))
